These results are taken from publication PMC5700166.

This assay concerns the target T1, GST-Aq-NF-kB (Amphimedon queenslandica, UniProt A9Y5G7 2-389).
T1 sequence: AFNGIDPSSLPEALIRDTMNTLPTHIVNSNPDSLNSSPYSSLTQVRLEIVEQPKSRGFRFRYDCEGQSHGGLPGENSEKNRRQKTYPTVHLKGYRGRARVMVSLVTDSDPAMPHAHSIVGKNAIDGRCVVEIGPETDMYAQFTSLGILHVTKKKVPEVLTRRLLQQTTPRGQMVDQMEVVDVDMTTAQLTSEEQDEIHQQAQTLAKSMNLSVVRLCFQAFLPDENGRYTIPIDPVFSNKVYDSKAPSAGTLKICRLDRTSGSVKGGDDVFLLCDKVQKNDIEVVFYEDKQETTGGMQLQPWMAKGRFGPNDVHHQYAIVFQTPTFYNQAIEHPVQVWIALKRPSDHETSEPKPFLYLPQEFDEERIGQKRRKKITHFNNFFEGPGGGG
Kind of assay: protein-binding microarray (PBM); PBM: ~300 nM protein, 6 mM HEPES pH 7.8, 80 mM KCl, 0.5 mM EDTA, 0.5 mM EGTA, 6% glycerol, 35 ng/ul poly-dIdC, 1% milk, 1 h, room temperature; Ap Aiptasia and Nv Nematostella (sea anemones) / Co Capsaspora / Aq Amphimedon (sponge) / Dm Drosophila / Hu human; RHD is the Rel homology domain; high values mean tight binding. The following applies: dsDNA, one strand shown.
In the case of “CCGATTAACATCAGAATTTCCGCTGATGTTAATCGGGTCTTGATTCGCTTGACGCTGCTG”, the binding signal was 1.06 z-score.
As for “CCGATTAACATCACGGCAAGTCCTGATGTTAATCGGGTCTTGATTCGCTTGACGCTGCTG”, the figure is 1.46 z-score; as for “CCGATTAACATCAAAATTTTCCATGATGTTAATCGGGTCTTGATTCGCTTGACGCTGCTG”, 1.14 z-score.
As to “CCGATTAACATCACGGACTGCCCTGATGTTAATCGGGTCTTGATTCGCTTGACGCTGCTG”, the binding signal was found to be 1.7 z-score.
On to “CCGATTAACATCACGGTCTTTCCTGATGTTAATCGGGTCTTGATTCGCTTGACGCTGCTG”, for which the binding signal came to 2.62 z-score.
As for “CCGATTAACATCAAGGAACTTCCTGATGTTAATCGGGTCTTGATTCGCTTGACGCTGCTG”, the figure is 1.83 z-score; as for “CCGATTAACATCAAAATTCCGGATGATGTTAATCGGGTCTTGATTCGCTTGACGCTGCTG”, 1.54 z-score.
As for “CCGATTAACATCAGGAAACTTCCTGATGTTAATCGGGTCTTGATTCGCTTGACGCTGCTG”, the figure is 1.43 z-score.
As for “CCGATTAACATCAGGACAGTCCATGATGTTAATCGGGTCTTGATTCGCTTGACGCTGCTG”, the figure is 1.46 z-score.
“CCGATTAACATCAAGGCATTTCCTGATGTTAATCGGGTCTTGATTCGCTTGACGCTGCTG” showed a binding signal of 1.06 z-score.
The same measure for “CCGATTAACATCACGGAACTTCCTGATGTTAATCGGGTCTTGATTCGCTTGACGCTGCTG”: 2.23 z-score; for “CCGATTAACATCACGGAATCTCCTGATGTTAATCGGGTCTTGATTCGCTTGACGCTGCTG”: 2.17 z-score; for “CCGATTAACATCAGGAAACGCCCTGATGTTAATCGGGTCTTGATTCGCTTGACGCTGCTG”: 3.05 z-score.
The same measure for “CCGATTAACATCAGGAATTGCCATGATGTTAATCGGGTCTTGATTCGCTTGACGCTGCTG”: 1.02 z-score; for “CCGATTAACATCAGGAAATTCTATGATGTTAATCGGGTCTTGATTCGCTTGACGCTGCTG”: 1.08 z-score; for “CCGATTAACATCAGGAATTCTCCTGATGTTAATCGGGTCTTGATTCGCTTGACGCTGCTG”: 1.31 z-score.
The same measure for “CCGATTAACATCAGGAACTTCCATGATGTTAATCGGGTCTTGATTCGCTTGACGCTGCTG”: 1.63 z-score; for “CCGATTAACATCAACGGAATTTCTGATGTTAATCGGGTCTTGATTCGCTTGACGCTGCTG”: 1 z-score; for “CCGATTAACATCACTAAATTTCCTGATGTTAATCGGGTCTTGATTCGCTTGACGCTGCTG”: 1.07 z-score.
The sequence “CCGATTAACATCACGGACATTCCTGATGTTAATCGGGTCTTGATTCGCTTGACGCTGCTG” displayed a binding signal of 1.97 z-score.
As to “CCGATTAACATCAGGGCAGTCCATGATGTTAATCGGGTCTTGATTCGCTTGACGCTGCTG”, the binding signal stood at 1.1 z-score.
The same measure for “CCGATTAACATCAAAAATCCGGTTGATGTTAATCGGGTCTTGATTCGCTTGACGCTGCTG”: 1.32 z-score; for “CCGATTAACATCACGGAGAATCCTGATGTTAATCGGGTCTTGATTCGCTTGACGCTGCTG”: 1.18 z-score.
As for “CCGATTAACATCACGGAAATGCCTGATGTTAATCGGGTCTTGATTCGCTTGACGCTGCTG”, the figure is 1.48 z-score.
The same measure for “CCGATTAACATCAGGACATTCCATGATGTTAATCGGGTCTTGATTCGCTTGACGCTGCTG”: 1.23 z-score; for “CCGATTAACATCACGGACTCTCCTGATGTTAATCGGGTCTTGATTCGCTTGACGCTGCTG”: 2.26 z-score.
